# From PubChem BioAssay (Tox21)
# Records with an inconclusive call do not appear. Unmarked numbers belong to inactive results. Calls of active or inactive are those of the source. The call rests on the fitted dose curve; in most records, active means well fitted activation curve with a large enough effect in the repeat runs; inconclusive means weak or mixed curves; inactive means no such curve, though single readings can be large or run the other way.
# Target: Aryl hydrocarbon receptor (Homo sapiens) (UniProt P35869)
# Sequence (P35869 whole entry, looked up): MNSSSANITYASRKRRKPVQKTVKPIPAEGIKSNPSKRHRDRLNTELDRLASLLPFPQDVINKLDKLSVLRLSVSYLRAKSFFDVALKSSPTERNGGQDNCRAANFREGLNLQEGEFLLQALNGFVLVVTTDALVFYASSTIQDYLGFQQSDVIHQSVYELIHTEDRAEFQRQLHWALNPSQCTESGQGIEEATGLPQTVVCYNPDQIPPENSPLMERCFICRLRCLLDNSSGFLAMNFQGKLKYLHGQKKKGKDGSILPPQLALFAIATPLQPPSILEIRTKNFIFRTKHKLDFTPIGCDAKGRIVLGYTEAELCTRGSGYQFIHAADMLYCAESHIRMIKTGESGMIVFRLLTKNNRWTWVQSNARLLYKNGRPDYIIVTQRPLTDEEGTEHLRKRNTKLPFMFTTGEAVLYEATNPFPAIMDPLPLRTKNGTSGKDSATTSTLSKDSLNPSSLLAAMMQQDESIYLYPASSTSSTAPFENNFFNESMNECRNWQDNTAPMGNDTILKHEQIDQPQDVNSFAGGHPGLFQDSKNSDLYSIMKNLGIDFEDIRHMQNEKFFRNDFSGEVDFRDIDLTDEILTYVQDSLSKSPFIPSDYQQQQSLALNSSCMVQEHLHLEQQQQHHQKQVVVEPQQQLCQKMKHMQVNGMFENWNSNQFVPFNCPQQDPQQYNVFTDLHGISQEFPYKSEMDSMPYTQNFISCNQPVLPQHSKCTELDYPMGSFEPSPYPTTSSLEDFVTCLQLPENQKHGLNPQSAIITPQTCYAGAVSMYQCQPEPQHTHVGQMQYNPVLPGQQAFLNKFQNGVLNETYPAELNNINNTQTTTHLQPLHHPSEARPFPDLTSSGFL
# Assay: qHTS assay to identify small molecule that activate the aryl hydrocarbon receptor (AhR) signaling pathway (AID 743085); further: nearly all actives have a fitted effect of over 15% in size;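 on activation: HG2L7.5c1 human HepG2 liver cells with stably integrated DRE-driven firefly reporter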
# Conditions: HepG2 AhR-luc (HG2L7.5c1), luciferase, 24 h; series mostly up to 70.3 µM; activation: at the top concentration
# Source text: U.S. Tox21 Program National Center for Advancing Translational Sciences [NCATS] NIH Chemical Genomics Center [NCGC] U.S. Environmental Protection Agency [EPA] National Institutes of Environmental Health Sciences [NIEHS] National Toxicology Program [NTP] U.S. Food and Drug Administration [FDA] Tox21 Assay overview: The Aryl hydrocarbon Receptor (AhR), a member of the family of basic helix-loop-helix transcription factors, is crucial to adaptive responses to environmental changes. AhR mediates cellular responses to environmental pollutants such as aromatic hydrocarbons through induction of phase I and II enzymes but also interacts with other nuclear receptor signaling pathways. A cell based HepG2-AhR-luc assay (HG2L7.5c1 cell line, developed by Dr. Michael S. Denison, University of California at Davis, was used to assess the activation of AhR. HepG2 (human hepatocellular carcinoma) cells were stably transfected with an Ah receptor-responsive firefly luciferase reporter gene plasmid containing 20 dioxin responsive elements and luciferase reporter gene. Increased luciferase activity can be used to identify the compounds that induce AhR activation.
# Tox21 Assay Protocol Summary: 4000 cells in 5 uL/well were dispensed into white wall/solid bottom 1536-well plates using a Multidrop Combi (Thermo Fisher Scientific Inc., Waltham, MA) dispenser. After the assay plates were incubated at 37C for 5 h, 23 nL of compound or DMSO vehicle was transferred to the assay plates by a pintool station (Kalypsys, San Diego, CA). The plates were incubated at 37C for 24 hr. After 1 ul/well of CellTiter-Fluor reagent (Promega, Madison, WI) was added into the assay plates using a Flying Reagent Dispenser (FRD) (Aurora Discovery, CA), the assay plates were incubated at 37C for 30 min. The fluorescence intensity in the plates was measured using a ViewLux plate reader (PerkinElmer, Shelton, CT), followed by the addition of 4 uL of ONE-Glo Luciferase Assay reagent (Promega) using an FRD (Aurora Discovery). After the assay plates were incubated at room temperature for 30 min, luminescence intensity was measured using a ViewLux plate reader (Perkin Elmer).
# On the % scale 0 is the no-effect control and ±100 the full control effect; potency means the concentration at half of the fitted maximal effect.
Compound,activation,Potency
[O]=[Bi][O][Bi]=[O],-2.65%,–
OCC(O)COc1ccc(Cl)cc1 (stereo not given),-2.59%,–
CCC(=O)OCC(=O)[C@@]1(OC(=O)CC)[C@@H](C)C[C@H]2[C@@H]3CCC4=CC(=O)C=C[C@]4(C)[C@@]3(Cl)[C@@H](O)C[C@@]21C,–,10.6 µM (active)
COc1ccc(C[C@@H](C)NC[C@H](O)c2ccc(O)c(NC=O)c2)cc1,-0.17%,–
CN[C@@H]1[C@H](O[C@H]2[C@H](O[C@H]3[C@H](O)[C@@H](O)[C@H](N=C(N)N)[C@@H](O)[C@@H]3N=C(N)N)O[C@@H](C)[C@]2(O)CO)O[C@@H](CO)[C@H](O)[C@H]1O,-1.66%,–
[O]=[Bi][O]C(=O)[O][Bi]=[O],-0.826%,–
CC1(C)C(\C=C/C=C\C=C/C=C2/N(CCCCS(=O)(=O)O)c3ccc4ccccc4c3C2(C)C)=[N+](CCCCS(=O)(=O)[O-])c2ccc3ccccc3c21,1.96%,–
CC(C)(C)C(=O)OCOC(=O)[C@@H]1N2C(=O)[C@@H](N=CN3CCCCCC3)[C@H]2SC1(C)C,-1.6% [at 32.5 µM],–
CCOc1ccc(N=Nc2ccc(N)cc2N)cc1,–,0.944 µM (active)
C[C@]12CC[C@@H]3c4ccc(O)cc4CC[C@H]3[C@@H]1CC[C@@H]2OP(=O)(O)O,2.54%,–
CCN(CC)CCC(=O)N1c2ccccc2Sc2ccc(Cl)cc21,-5.23%,–
CC(C)(C)CC(=O)OCC(=O)[C@@]12OC(C)(C)O[C@@H]1C[C@H]1[C@@H]3CCC4=CC(=O)C=C[C@]4(C)[C@@]3(F)[C@@H](O)C[C@@]12C,-1.28%,–
CO/N=C(\C(=O)N[C@@H]1C(=O)N2C(C(=O)OCOC(=O)C(C)(C)C)=C(/C=C\c3scnc3C)CS[C@H]12)c1csc(N)n1,0.276%,–
CC(C)C(=O)OCC(=O)[C@@]12O[C@H](C3CCCCC3)O[C@@H]1C[C@H]1[C@@H]3CCC4=CC(=O)C=C[C@]4(C)[C@H]3[C@@H](O)C[C@@]12C,0.275%,–
O=C(Cn1c(=O)sc2ccc(Cl)cc21)N1CCN(CCO)CC1,1.86%,–
CC(=O)Oc1cc(C)c(OC(C)=O)c2ccccc12,–,29.8 µM (active)
CCOC(=O)[C@@H](N)CS,-0.0966%,–
C=C[C@]1(C)C[C@@H](OC(=O)CO)[C@]2(C)[C@H](C)CC[C@]3(CCC(=O)[C@H]32)[C@@H](C)[C@@H]1O,-2.48%,–
CCOC(=O)CN[C@@H](C(=O)N1CC[C@H]1C(=O)NCc1ccc(/C(N)=N/O)cc1)C1CCCCC1,-2.79%,–
CN1CCC(CN2c3ccccc3Sc3ccccc32)C1 (stereo not given),0.14%,–

Compound,activation,Potency
CCCCC(C)(O)C/C=C/[C@H]1[C@H](O)CC(=O)[C@@H]1CCCCCCC(=O)OC (stereo not given in full),0.73%,–
CCCC(CCC)C(N)=O,2.54%,–
O=C(O)c1ccc(OCCn2ccnc2)cc1,6.47%,–
COc1ccc2c(c1)N(C[C@H](C)CN(C)C)c1ccccc1S2,-2.08% [at 32.5 µM],–
O.O=C([O-])CC([S-])C(=O)[O-].[Au+].[Na+].[Na+] (stereo not given),-2.86%,–
CC1=C(C(=O)OCCN(Cc2ccccc2)c2ccccc2)C(c2cccc([N+](=O)[O-])c2)C(P2(=O)OCC(C)(C)CO2)=C(C)N1 (stereo not given),4.41%,–
CC(CN(C)C)CN1c2ccccc2Sc2ccc(C(F)(F)F)cc21 (stereo not given),-0.572%,–
CN[C@@H]1[C@@H](O)[C@@H](O[C@@H]2[C@@H](O)[C@H](O[C@H]3O[C@H](CN)[C@@H](O)[C@H](O)[C@H]3O)[C@@H](N)C[C@H]2NC(=O)C(O)CN)OC[C@]1(C)O (stereo not given in full),2.95%,–
CN1[C@@H]2CCC[C@H]1CC(NC(=O)c1nn(C)c3ccccc13)C2 (stereo not given in full),6.53%,–
O=C(O)C1CCCN1 (stereo not given),0.676%,–
O=C(O)CN(CC(=O)O)CC1=CC2C(=CC1=O)Oc1cc(O)c(CN(CC(=O)O)CC(=O)O)cc1C21OC(=O)c2ccccc21 (stereo not given),2.53%,–
CCCC(=O)Nc1ncnc2c1ncn2[C@@H]1O[C@@H]2COP(=O)(O)O[C@H]2[C@H]1OC(=O)CCC,-0.111%,–
CCCCCCCCCCCCCCCCCC(=O)OC[C@@H](O)[C@H]1OC[C@H](O)[C@H]1O,-0.284%,–
O=C(CO)[C@@H](O)[C@H](O)[C@@H](O)C(=O)O,0.254%,–
O=C[C@H](O)[C@@H](O)[C@H](O[C@H]1O[C@H](CO)[C@@H](O[C@H]2O[C@H](CO)[C@@H](O)[C@H](O)[C@H]2O)[C@H](O)[C@H]1O)[C@H](O)CO,-3.23%,–
S=C1SCN(Cc2ccccc2)CN1Cc1ccccc1,2.95%,–
CC(=O)N=c1sc(S(N)(=O)=O)nn1C,-0.364% [at 32.5 µM],–
Cc1nnc(C(C)C)n1C1C[C@H]2CC[C@@H](C1)N2CC[C@H](NC(=O)C1CCC(F)(F)CC1)c1ccccc1 (stereo not given in full),-0.955%,–
COc1ccc2c(c1)OC(C)(C)C(c1ccccc1)C2c1ccc(OCCN2CCCC2)cc1 (stereo not given),-1.05%,–
C=C1C(=C/C=C2\CCC[C@]3(C)[C@@H]([C@H](C)CCCC(C)(C)O)CC[C@@H]23)C[C@@H](O)C[C@@H]1O,–,10.6 µM (active)
